# Experimental data as given in PubChem BioAssay (NCATS).
# Inconclusive results are not listed. A call without a number means that no potency is given here. The source made the active and inactive calls. The call rests on the fitted dose curve; in most records, active means well fitted cell-killing curve with a large enough effect; inconclusive means small, poorly fitted or top-dose-only effect, or effect the other way; inactive means no such curve, though single readings can be large or run the other way.
# Experiment: Quantitative High-Throughput drug screen in 47 multiple myeloma cell lines against the NCATS MIPE library collection: KMS11_JCRBsus cell viability assay (AID 1919873); further: nearly all actives have a fitted effect of over 50% in size
# Details: KMS11 myeloma viability, CellTiter-Glo ATP luminescence, 48 h; series mostly up to 45.8 µM
# In short: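 ATP-based CellTiter-Glo luminescence after 48 h drug exposure (37 °C, 5% CO2) of 500 myeloma cells per well. DMSO-only wells set 100% viability, media-only wells 0%; MIPE 4.0 library added by pin tool.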
# Potency means the concentration at half of the fitted maximal effect.
row,Compound,Potency
1,CC=CC[C@@H](C)C(=O)[C@H]1C(=O)N[C@@H](C(C)C)C(=O)N(C)CC(=O)N(C)[C@@H](CC(C)C)C(=O)N[C@@H](C(C)C)C(=O)N(C)[C@@H](CC(C)C)C(=O)N[C@@H](C)C(=O)N[C@H](C)C(=O)N(C)[C@@H](CC(C)C)C(=O)N(C)[C@@H](CC(C)C)C(=O)N(C)[C@@H](C(C)C)C(=O)N1C,14.8 µM (active)
2,Cc1ccc(/C=N/NC(=O)c2ccccc2Oc2ccccc2)o1,9.35 µM (active)
3,CC(C)(C)OC(=O)N[C@H]1CCCCCC=C[C@@H]2C[C@@]2(C(=O)NS(=O)(=O)C2CC2)NC(=O)[C@@H]2C[C@@H](OC(=O)N3Cc4cccc(F)c4C3)CN2C1=O,inactive
4,O=C(Nc1cccc(Br)c1)c1cccc(S(=O)(=O)N2CCCCCC2)c1,18.7 µM (active)
5,O=C(O)c1ccc(-c2cc3cccnc3c(-c3ccc4nonc4c3)n2)cc1,26.4 µM (active)
6,COc1ccc2c3c1OC1C[C@@H](O)C=C[C@@]31CCN(C)C2 (stereo partly drawn),inactive
7,CC[C@H]1OC(=O)[C@H](C)C(=O)[C@H](C)[C@@H](O[C@H]2O[C@H](C)C[C@H](N(C)C)[C@@H]2O)[C@](C)(OC)C[C@@H](C)C(=O)[C@H](C)[C@H]2N(CCCCn3cnc(-c4cccnc4)c3)C(=O)O[C@]12C,16.6 µM (active)
8,O=C(Nc1c(Cl)cncc1Cl)c1ccc(OC(F)F)c(OCC2CC2)c1,inactive
9,NC(=O)NN=Cc1ccc([N+](=O)[O-])o1,inactive
10,CCOc1ccc(Nc2nc(-c3c(C)nc4ccccn34)cs2)cc1,inactive
11,CCOC(CN1C(=O)[C@](CC(=O)Nc2ccc(C)cc2)(NC(=O)Nc2ccc(C)cc2)c2ccccc21)OCC,26.4 µM (active)
12,O=C(Nc1cc(Cl)cc2c1[nH]c1cnccc12)c1cccnc1,inactive
13,N[C@@]1(C(=O)O)CS(=O)(=O)[C@H]2[C@H](C(=O)O)[C@H]21,inactive
14,COc1ccc(-c2nc(N3CCOCC3)c3sc(CN(C)c4ncc(C(=O)NO)cn4)cc3n2)cn1,inactive
15,CC(=O)N(C)C1(c2ccccc2)CCN(CCC[C@]2(c3ccc(Cl)c(Cl)c3)CCCN(C(=O)c3ccccc3)C2)CC1,9.35 µM (active)
16,CC=CCC(C)C(O)C1C(=O)NC(CC)C(=O)N(C)CC(=O)N(C)C(CC(C)C)C(=O)NC(C(C)C)C(=O)N(C)C(CC(C)C)C(=O)NC(C)C(=O)NC(C)C(=O)N(C)C(CC(C)C)C(=O)N(C)C(CC(C)C)C(=O)N(C)C(C(C)C)C(=O)N1C (stereo not drawn),inactive
17,O=C(O)c1ccc(-c2c[nH]c3ncc(-c4ccccc4)cc23)cc1C1CCCC1,inactive
18,O=C(NCc1ccncc1)C12C[C@H]3C[C@@H](C1)CC(c1ccc(Cl)cc1)(C3)C2,14.8 µM (active)
